From PubChem BioAssay come the findings set out here.

Assay [1] is described as follows: small molecules captured by biotinylated probe aFSTL3 – biochemical, small-molecule microarray, fluorescence 635/667, stem cell growth factor project, primary screen (AID 1064).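 Also: measures binding of the biotinylated anti-FSTL3 antibody to printed compounds.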 Conditions: higher = more signal.
Assay [2] can be described thus: binders from COS7 lysate, DM2A8 probe, primary screen, torsin A project, cell lysate, small-molecule microarray, fluorescence 635/667 (AID 1065). The following applies: higher = more signal, COS7 lysate expressing mutant human TOR1A.
Assay [3] is described as follows: small molecules captured by biotinylated probe aFGF2 – biochemical, small-molecule microarray, fluorescence 635/667, stem cell growth factor project, primary screen (AID 1067).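 Also: measures binding of biotinylated aFGF2 protein to printed compounds on slides; z-score merges feature fluorescence and signal-to-noise across triplicate slides.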 Conditions: higher = more signal.
Assay [4] can be described thus: small molecules captured by biotinylated probe aFGF10 – biochemical, small-molecule microarray, fluorescence 635/667, stem cell growth factor project, primary screen (AID 1071).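 Also: score merges 667 nm spot intensity and signal to noise from triplicate slides.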 Conditions: higher = more signal.
Assay [5] has as its target Neurogenic locus notch homolog protein 2 (Homo sapiens) (UniProt Q04721). Description: small molecules binding Notch2 protein – biochemical, small-molecule microarray, 635 nm fluorescence, stem cell growth factors, primary screen (AID 1073). The following applies: higher = more signal.
In assay [6] the target is Pro-neuregulin-1, membrane-bound isoform (Homo sapiens) (UniProt Q02297). Description: small molecules binding neuregulin-1 protein – biochemical, small-molecule microarray, fluorescence 635/667, psychiatric disease protein project, primary screen (AID 1075).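 Also: score combines 667 nm spot fluorescence with signal to noise.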 Conditions: NRG1 binding, 635 nm fluorescence, higher = more signal.
Assay [7] deals with Neuregulin-1 EGF-like domain. Description: small molecules binding NRG1 EGF domain – biochemical, small-molecule microarray, 635 nm fluorescence, primary screen (AID 1081).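 Also: binding of the protein to compounds printed on small-molecule microarray slides.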 Conditions: higher = more signal.
A short description of assay [8]: FRG1 expression reporter modulators in myotubes – cell-based, C2C12 myotubes, firefly/Renilla luciferase, luminescence, FRG1 inhibition for FSHD, primary screen (AID 1084). Conditions: FRG1 promoter luciferase, higher = more signal, called active from +8 up or from −8 down.
Assay [9] in a line: small molecules captured by biotinylated probe aFST – biochemical, small-molecule microarray, fluorescence 635/667, stem cell growth factor project, primary screen (AID 1086).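 Also: score merges 667 nm fluorescence with signal-to-noise of each printed compound spot.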 Conditions: higher = more signal.
A short description of assay [10]: binders of probe aHhip on microarray, primary screen, stem cell growth factor project, biochemical, small-molecule microarray, fluorescence 635/667 (AID 1087).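 Also: score merges spot fluorescence at 667nm with spot signal to noise ratio.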 Conditions: higher = more signal.

Calls of active or inactive are those of the source.

Neurogenic locus notch homolog protein 2 (Homo sapiens), sequence (Q04721 whole entry, looked up, canonical isoform): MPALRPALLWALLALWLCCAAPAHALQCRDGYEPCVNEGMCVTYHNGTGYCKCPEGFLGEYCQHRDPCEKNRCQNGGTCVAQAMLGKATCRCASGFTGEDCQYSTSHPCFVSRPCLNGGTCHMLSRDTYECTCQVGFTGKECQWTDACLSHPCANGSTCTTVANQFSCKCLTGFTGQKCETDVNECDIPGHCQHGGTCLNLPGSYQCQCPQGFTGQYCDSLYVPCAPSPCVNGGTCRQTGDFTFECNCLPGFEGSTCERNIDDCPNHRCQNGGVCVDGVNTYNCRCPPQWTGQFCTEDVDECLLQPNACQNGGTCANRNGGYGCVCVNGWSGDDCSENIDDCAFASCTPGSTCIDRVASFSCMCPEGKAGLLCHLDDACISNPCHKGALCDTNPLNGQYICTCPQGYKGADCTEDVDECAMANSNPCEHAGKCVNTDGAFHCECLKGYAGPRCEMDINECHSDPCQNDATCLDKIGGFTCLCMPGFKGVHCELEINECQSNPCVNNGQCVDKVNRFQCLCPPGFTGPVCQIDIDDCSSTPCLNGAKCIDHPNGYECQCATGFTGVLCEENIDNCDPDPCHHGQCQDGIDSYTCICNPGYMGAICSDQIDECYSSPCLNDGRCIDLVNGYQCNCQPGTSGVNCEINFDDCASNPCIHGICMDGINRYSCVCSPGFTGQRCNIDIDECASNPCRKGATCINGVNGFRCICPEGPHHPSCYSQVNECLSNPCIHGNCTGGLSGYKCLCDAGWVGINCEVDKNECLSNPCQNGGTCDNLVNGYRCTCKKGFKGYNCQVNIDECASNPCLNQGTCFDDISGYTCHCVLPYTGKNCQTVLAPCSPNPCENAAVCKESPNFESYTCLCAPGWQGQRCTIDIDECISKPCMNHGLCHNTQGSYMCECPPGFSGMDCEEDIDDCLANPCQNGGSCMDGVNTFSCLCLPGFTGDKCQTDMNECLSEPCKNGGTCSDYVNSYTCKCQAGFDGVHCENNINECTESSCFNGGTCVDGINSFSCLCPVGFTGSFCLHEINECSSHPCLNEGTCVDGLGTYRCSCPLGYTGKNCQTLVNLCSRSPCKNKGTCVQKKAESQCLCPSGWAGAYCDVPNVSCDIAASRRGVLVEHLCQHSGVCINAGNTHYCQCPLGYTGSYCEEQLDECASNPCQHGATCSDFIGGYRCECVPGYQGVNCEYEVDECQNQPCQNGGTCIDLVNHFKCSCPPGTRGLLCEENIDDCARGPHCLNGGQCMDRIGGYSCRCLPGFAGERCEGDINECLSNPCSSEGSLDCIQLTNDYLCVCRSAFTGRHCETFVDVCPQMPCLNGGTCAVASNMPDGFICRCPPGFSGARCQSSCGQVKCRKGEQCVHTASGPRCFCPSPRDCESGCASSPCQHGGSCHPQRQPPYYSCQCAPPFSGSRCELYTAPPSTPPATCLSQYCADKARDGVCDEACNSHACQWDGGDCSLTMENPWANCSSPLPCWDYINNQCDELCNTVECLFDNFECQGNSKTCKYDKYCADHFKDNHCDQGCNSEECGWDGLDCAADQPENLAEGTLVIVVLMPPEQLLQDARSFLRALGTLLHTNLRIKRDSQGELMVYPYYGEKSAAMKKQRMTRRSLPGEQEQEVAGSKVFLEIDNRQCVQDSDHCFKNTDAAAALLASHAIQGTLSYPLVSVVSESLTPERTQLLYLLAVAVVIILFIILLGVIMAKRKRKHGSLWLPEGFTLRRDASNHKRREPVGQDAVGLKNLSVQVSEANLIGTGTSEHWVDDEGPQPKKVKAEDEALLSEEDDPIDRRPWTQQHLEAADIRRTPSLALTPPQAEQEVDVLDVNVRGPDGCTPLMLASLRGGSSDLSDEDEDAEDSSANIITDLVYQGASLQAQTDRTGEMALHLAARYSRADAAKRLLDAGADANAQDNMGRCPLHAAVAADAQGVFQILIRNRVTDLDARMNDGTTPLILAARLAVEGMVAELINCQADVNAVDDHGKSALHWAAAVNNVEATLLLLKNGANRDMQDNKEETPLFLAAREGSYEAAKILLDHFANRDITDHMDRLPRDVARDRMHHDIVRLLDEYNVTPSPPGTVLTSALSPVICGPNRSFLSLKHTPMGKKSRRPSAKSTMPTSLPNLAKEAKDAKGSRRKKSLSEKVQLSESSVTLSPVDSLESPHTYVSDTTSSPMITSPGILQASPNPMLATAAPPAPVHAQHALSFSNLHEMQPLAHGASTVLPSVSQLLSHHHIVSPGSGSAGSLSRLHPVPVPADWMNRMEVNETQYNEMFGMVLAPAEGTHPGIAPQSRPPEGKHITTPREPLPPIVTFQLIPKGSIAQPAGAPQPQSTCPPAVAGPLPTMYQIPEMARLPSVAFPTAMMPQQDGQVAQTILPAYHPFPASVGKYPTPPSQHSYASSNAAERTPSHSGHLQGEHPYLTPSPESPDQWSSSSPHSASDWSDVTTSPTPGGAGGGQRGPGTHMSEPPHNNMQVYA
Pro-neuregulin-1, membrane-bound isoform (Homo sapiens), sequence (Q02297 whole entry, looked up, the tested form may be a part, canonical isoform): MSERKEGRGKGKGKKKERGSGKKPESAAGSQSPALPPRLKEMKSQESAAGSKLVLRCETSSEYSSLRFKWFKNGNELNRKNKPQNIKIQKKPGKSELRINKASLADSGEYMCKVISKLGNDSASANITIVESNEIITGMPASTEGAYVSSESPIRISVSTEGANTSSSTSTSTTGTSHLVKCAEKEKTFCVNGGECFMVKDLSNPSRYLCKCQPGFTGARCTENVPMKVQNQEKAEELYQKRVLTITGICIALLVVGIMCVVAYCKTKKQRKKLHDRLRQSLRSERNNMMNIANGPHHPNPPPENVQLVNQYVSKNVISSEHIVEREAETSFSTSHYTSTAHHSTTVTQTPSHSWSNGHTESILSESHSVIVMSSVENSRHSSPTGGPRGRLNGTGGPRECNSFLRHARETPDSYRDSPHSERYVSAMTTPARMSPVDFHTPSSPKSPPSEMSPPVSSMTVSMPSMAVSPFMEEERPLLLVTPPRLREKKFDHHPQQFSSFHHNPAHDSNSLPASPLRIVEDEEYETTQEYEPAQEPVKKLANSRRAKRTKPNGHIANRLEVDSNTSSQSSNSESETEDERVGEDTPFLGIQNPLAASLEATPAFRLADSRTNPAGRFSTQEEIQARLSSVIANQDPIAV

Regarding `CCOC(=O)CCN1C(=O)[C@H]2[C@H]3[C@H](O)[C@H](O)CC(=NNC(=O)OCc4ccccc4)[C@@H]3CC[C@H]2C1=O`, the composite z-score was -0.326 in assay [1]; 0.695 in [2]; -0.158 in assay [3]; 0.504 in assay [4]; 0.88 in assay [5]; 0.716 in assay [6]. In addition, the composite z-score in [7] is 0.971; in [9] it was 0.111; in assay [10] it was -0.189. Further, in assay [8], the z-score was -0.518 (inactive).

For `CCCNC(=O)OC[C@H]1O[C@H](CCON=C(C)C)C=C[C@@H]1Oc1ccc(OC)cc1`, the composite z-score in assay [1] is 0.0684; in [2], -0.152; in [3] it was -0.0598; in [4], 0.332; in assay [5], -0.482; in assay [6], 0.0871. Also, the composite z-score in assay [7] is -0.327; in assay [9], 0.139; in assay [10], -0.226. Also, the z-score in assay [8] is 0.534 (inactive).

As for `CCOC(=O)[C@H](CC(C)C)NC(=O)CCC1CC(OC(=O)NCc2cccc3ccccc23)CC2(CCCC(COC(=O)NCCc3ccc(Cl)cc3)O2)O1` (stereo not given in full), the composite z-score in [1] is -0.318; in assay [2], -0.19; in [3] it was -0.0797; in [4] it was 0.293; in [5], 0.461; in assay [6], 0.533. The results for the composite z-score in assay [7], in assay [9] and in assay [10] were 0.744, -0.001 and -0.0994, respectively. Further, the z-score in assay [8] was 1.83 (inactive).

On to `CO[C@H]1COC(=O)CC=C[C@H](C)[C@@H](OC)COC(=O)[C@H](C)COC(=O)CC=C[C@@H]1C`, for which the composite z-score in assay [1] is -0.687; in [2], 1.34; in assay [3] it was -0.223; in assay [4], -0.562; in [5], -0.407; in [6], -0.785. Further, the composite z-score is -0.142 in assay [7], -0.176 in [9] and 0.0722 in assay [10]. Further, in [8], the z-score was -0.387 (inactive).

In the case of `COC(=O)[C@@H]1CC[C@H](C)[C@@H](c2ccc(C)cc2)N1C(=O)c1ccc(C=NO[C@H](C)c2cn([C@H](CO)Cc3ccccc3)nn2)cc1`, the composite z-score in [1] is -0.02; in assay [2], 0.522; in assay [3] it was -0.0563; in assay [4], 0.674; in assay [5], 0.672; in [6] it was -0.0294. In addition, the results for the composite z-score in assay [7], in [9] and in assay [10] were 1.12, 0.517 and 0.837, respectively. The z-score in assay [8] is 0.0599 (inactive).

As for `C[C@H]1COC(=O)[C@@H]2CCCN2C(=O)[C@@H](C)COC(=O)[C@H](Cc2ccccc2)NC1=O`, the composite z-score in assay [1] was -0.596; in assay [2], 0.142; in [3] it was -0.183; in assay [4] it was 0.525; in assay [5], 0.731; in [6], -0.147. The composite z-score in assay [7] is 0.184; in assay [9], 0.761; in assay [10] it was -0.0645. In addition, the z-score in assay [8] was -0.0297 (inactive).

Turning to `CO[C@H]1COC(=O)CC=C[C@@H](C)[C@H](OC)COC(=O)[C@@H]2CCCN2C(=O)CC=C[C@@H]1C`, the composite z-score in assay [1] is -0.479; in assay [2], 2.11; in assay [3], -0.17; in assay [4], -0.0728; in assay [5], -0.162; in assay [6], -0.591. Also, the composite z-score was 0.87 in assay [7], 0.374 in assay [9] and -0.169 in [10]. For the same compound, the z-score in assay [8] is -0.273 (inactive).

On to `C=COC[C@@H]1CN2[C@@H](CC[C@@H](C)[C@@H]2c2ccc(Br)cc2)C(=O)O1`, for which the composite z-score was -0.154 in [1]; 0.436 in [2]; -0.158 in assay [3]; -0.134 in [4]; -0.898 in assay [5]; -0.0605 in assay [6]. The composite z-score was 0.673 in assay [7], -0.171 in assay [9] and 0.643 in assay [10]. Further, the z-score in [8] is 0.151 (inactive).

As to `C=CC[C@@H]1C=C[C@H](ON=C(C)CCN2CCc3nc(-c4ccccc4)c(-c4ccccc4)cc3C2)[C@@H](CO)O1`, the composite z-score in assay [1] is -0.374; in assay [2], 1.11; in [3], -0.2; in assay [4] it was 0.34; in [5], 0.65; in assay [6], 0.464. The composite z-score in [7] turned out to be 0.942; in assay [9], 0.197; in assay [10], 0.0393. Further, the z-score in assay [8] is 1.23 (inactive).

Take `C[C@H]1CC[C@H]2C(=O)OC(CO)CN2[C@@H]1c1ccc(Br)cc1` (stereo not given in full): the composite z-score was -0.321 in assay [1]; 0.414 in [2]; -0.145 in assay [3]; -0.0786 in assay [4]; -0.453 in [5]; -0.365 in assay [6]. The composite z-score in [7] is 0.374; in assay [9] it was -0.104; in [10], -0.0645. In addition, in assay [8], the z-score was -0.761 (inactive).

Turning to `COc1ccc(O[C@H]2C=C[C@@H](c3ccccc3)O[C@@H]2COC(=O)CCC(C)=NO[C@@H]2O[C@H](COC(C)=O)[C@@H](OC(C)=O)[C@H](OC(C)=O)[C@H]2OC(C)=O)cc1`, the composite z-score is -0.468 in assay [1]; 0.135 in assay [2]; -0.152 in assay [3]; 0.608 in [4]; 0.424 in [5]; -0.0533 in [6]. In addition, the composite z-score in assay [7] is 0.929; in assay [9] it was 0.247; in assay [10], -0.236. The z-score in assay [8] was 1.09 (inactive).

On to `COC(=O)CC=C[C@H](C)[C@@H](OCc1cccc(Br)c1)[C@@H](C)[C@H](OC)C1CCCCC1`, for which the composite z-score is -0.191 in assay [1]; 0.451 in assay [2]; -0.245 in assay [3]; 0.106 in assay [4]; -0.723 in assay [5]; 0.419 in [6]. Also, the composite z-score in assay [7] is -0.3; in assay [9], -0.118; in assay [10], 0.0024. The z-score in assay [8] is 1.23 (inactive).

For the compound `C=CC1=C[C@H](O)[C@@H]2O[C@@H]2C12OCCCO2`, the composite z-score was -0.0605 in assay [1]; 0.2 in assay [2]; -0.204 in assay [3]; 0.206 in assay [4]; 0.0754 in assay [5]; 0.122 in assay [6]. Also, the figures for the composite z-score in [7], in [9] and in assay [10] were 0.35, -0.136 and 0.0274, respectively. In [8], the z-score is 0.293 (inactive).

On to `CC(=O)OC[C@H]1O[C@H](C#Cc2ccccc2)C=C[C@@H]1OC(C)=O`, for which the composite z-score in [1] was -0.306; in assay [2], -0.0613; in assay [3] it was -0.0474; in [4], 0.346; in [5] it was 0.32; in assay [6], 0.232. Also, the composite z-score in assay [7] was -0.11; in assay [9], 0.0157; in [10], 0.281. For the same compound, in [8], the z-score is -0.284 (inactive).

For `O=C1[C@H]2[C@H]3[C@H](O)[C@H](O)CC(=NOC[C@@H](O)COCc4ccco4)[C@H]3CC[C@H]2C(=O)N1C[C@@H]1CCCO1`, the composite z-score was -0.634 in assay [1]; 1.03 in assay [2]; -0.265 in assay [3]; 0.133 in [4]; 0.256 in [5]; -0.285 in assay [6]. The results for the composite z-score in assay [7], in assay [9] and in assay [10] were 1.15, -0.181 and -0.337, respectively. In addition, in [8], the z-score is 0.839 (inactive).
